The values that follow come from PubChem BioAssay.

The source made the active and inactive calls.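 The calls were made as follows, unless noted: active = visual image review flags a hit and inhibition of aggregation exceeds 20%; inconclusive = visual hit but inhibition at or below 20%; inactive = no hit on visual image review.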

Assay [1] in a line: inhibitors of TNFa-induced NFkB p65 translocation, primary screen, imaging, HUVEC, MLSMR starter and 10KST1 sets (AID 438;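 active = inhibition above 20% together with a positive visual image hit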;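 also: compound added about 3h40 before a 20 min TNFalpha stimulation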;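 as to inhibition: signal is the nuclear over cytoplasmic p65 intensity ratio per well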). Conditions: HUVEC TNFa-induced p65 nuclear translocation; cell count: measured here: nuclei count (cytotoxicity indicator), at 2.08 µM; inhibition: at 2 µM, stronger effect = higher value, 0% TNFa-plus-vehicle, 100% no-TNFa wells.
Assay [2] can be described thus: inhibitors of mutant huntingtin aggregation, primary screen, imaging, exon1htt(103Q)mCFP cells, high-content imaging (AID 483).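 Also: compound exposure lasted 3 days before fixation.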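 As to nuclei count: percent of the per-plate median nuclei count of sample wells.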 Conditions: exon1htt(103Q)mCFP cell line, aggregate imaging, at 2 µM; inhibition of aggregation: stronger effect = higher value; nuclei count: measured here: cell count, toxicity.
A short description of assay [3]: inhibitors of E-selectin induction by TNFa, primary screen, imaging, HUVEC, immunofluorescence, MLSMR starter and 10KST1 sets (AID 487;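 active = visually confirmed hit in the image check and inhibition above 20%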;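 as to inhibition: signal is fraction of cell area covered by stained E-selectin grains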;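 as to nuclei count: 100% = median nuclei count of all wells on the same plate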). Conditions: HUVEC TNFalpha-induced E-selectin immunofluorescence imaging, at 2 µM; inhibition: stronger effect = higher value; nuclei count: measured here: cell number, toxicity.
The target in assay [4] is Voltage-gated potassium channel subunit beta-2 (Rattus norvegicus) (UniProt P62483). The assay can be described thus: KvBeta enzyme negative modulators, primary screen, biochemical, NADPH fluorescence (AID 622;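 active = fluorescence slope higher than the sample average by over 3 SD, cut at about -0.22 in these data, passing the limit was not always enough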;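 also: slope of raw intensity against log time taken from 70 to 1610 s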). Conditions: recombinant KvBeta, 4-cyanobenzaldehyde reduction, at 10 µM, stronger effect = higher value.
The target is the same in assay [5]. Put plainly: KvBeta positive modulators, primary screen, biochemical, NADPH fluorescence (AID 623;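 active = NADPH fluorescence slope more negative than the mean of all samples by about 3 SD, 99.7% confidence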;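 also: fluorescence intensity change per second fitted from 20 to 320 s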). Conditions: Recombinant KvBeta, NADPH fluorescence decrease slope, 10 min; at 10 µM; stronger effect = lower value.
Assay [6] addresses Alpha-2C adrenergic receptor (Homo sapiens) (UniProt P18825). The assay can be described thus: modulators of alpha2C/GIRK thallium flux, primary screen, cell-based, HEK293 alpha2C/GIRK1/2 (AID 624;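 active = fluorescence slope after compound addition differing from the mean of all screened samples at 99.7% confidence, in either direction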;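 also: slope of fluorescence ratio to pre-addition baseline per second over 15 to 24 s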). Particulars: thallium flux BTC fluorescence, at 10 µM, actives lie on both sides.
A short description of assay [7]: inhibitors of Sendai virus-induced IRF3 signaling, primary screen, TLR/RLR signaling modifier project, cell-based, Sendai virus stimulus, luciferase, 10K MLSCN set (AID 602276;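 active = inhibition at or above 50% at 10 µM; inactive = inhibition below 50%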;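 also: firefly luciferase from ISG56 promoter only with Renilla not read in this screen; 0% = Sendai virus plus DMSO and 100% = medium plus DMSO without virus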). Particulars: HEK293 RL24 IRF3 luciferase reporter, at 10 µM, stronger effect = higher value.
The nature of assay [8]: inhibitors of poly I:C-induced TLR3 signaling, primary screen, cell-based, poly I:C stimulus, luciferase, 10K MLSCN set (AID 602277;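 active = inhibition of the reporter signal at or above 50%; inactive = inhibition below 50%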). Particulars: HEK293-TLR3 RL24 IRF3 luciferase reporter, at 10 µM, stronger effect = higher value. Background: A reporter such as luciferase makes a cellular process visible.

Alpha-2C adrenergic receptor (Homo sapiens), sequence (P18825 whole entry, looked up): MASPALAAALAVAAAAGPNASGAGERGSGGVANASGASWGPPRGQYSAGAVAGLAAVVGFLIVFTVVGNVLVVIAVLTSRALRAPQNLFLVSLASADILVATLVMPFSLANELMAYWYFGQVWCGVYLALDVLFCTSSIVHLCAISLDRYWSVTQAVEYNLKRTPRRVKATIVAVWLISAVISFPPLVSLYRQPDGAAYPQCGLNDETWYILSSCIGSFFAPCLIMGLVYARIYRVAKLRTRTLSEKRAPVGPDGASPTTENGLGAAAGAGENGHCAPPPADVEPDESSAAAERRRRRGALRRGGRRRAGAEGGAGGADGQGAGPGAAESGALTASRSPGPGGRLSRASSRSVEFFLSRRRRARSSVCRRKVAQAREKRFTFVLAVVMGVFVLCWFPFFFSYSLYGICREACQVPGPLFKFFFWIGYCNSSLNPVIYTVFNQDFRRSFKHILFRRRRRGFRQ
Voltage-gated potassium channel subunit beta-2 (Rattus norvegicus), sequence (P62483 whole entry, looked up): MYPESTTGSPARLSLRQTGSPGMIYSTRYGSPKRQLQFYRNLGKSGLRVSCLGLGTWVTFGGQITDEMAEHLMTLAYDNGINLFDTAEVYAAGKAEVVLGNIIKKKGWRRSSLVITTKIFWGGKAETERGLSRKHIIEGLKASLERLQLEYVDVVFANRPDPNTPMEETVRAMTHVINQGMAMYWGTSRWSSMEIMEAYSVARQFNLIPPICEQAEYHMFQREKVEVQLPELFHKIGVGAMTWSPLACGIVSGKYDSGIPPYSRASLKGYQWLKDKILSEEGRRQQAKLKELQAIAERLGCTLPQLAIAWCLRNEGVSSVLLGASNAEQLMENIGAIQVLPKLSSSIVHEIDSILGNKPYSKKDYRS

As a reminder, the inhibition is the relative decrease from the control value, in per cent. Regarding `COc1ccc(NC(=O)c2oc3ccc(S(=O)(=O)N4CCC5(CC4)OCCO5)cc3c2C)cc1`, in assay [1], the cell count worked out at 209. Besides, the inhibition in assay [1] was -4.4% (inactive); in assay [3], -77.8% (inactive); in assay [7], 3.21% (inactive); in assay [8] it was 10.5% (inactive). For the same compound, in assay [2], the inhibition of aggregation is 10% (inactive). The figures for the nuclei count in assay [2] and in assay [3] were 83.1% and 121%, respectively. Further, in assay [4], the fluorescence slope was -0.447 (inactive). Also, the NADPH fluorescence slope in assay [5] is 4.2e-05 (inactive). Also, the slope in assay [6] was 0.00642 (inactive).

Regarding `C=CCn1c(COc2cccc(C)c2)nnc1SCC(=O)NC(=O)NCc1ccco1`, in assay [1], the cell count amounted to 365. The inhibition was -10.6% (inactive) in assay [1], 6.1% (inactive) in assay [3], 16.1% (inactive) in assay [7] and 30.1% (inactive) in assay [8]. For the same compound, the inhibition of aggregation in assay [2] was 23.8% (inactive). The figures for the nuclei count in assay [2] and in assay [3] were 86.7% and 113%, respectively. The fluorescence slope in assay [4] was -0.405 (inactive). The NADPH fluorescence slope in assay [5] was 3.1e-05 (inactive). Besides, in assay [6], the slope was 0.00673 (inactive).

As to `COc1ccc(S(=O)(=O)Nc2ccc(S(=O)(=O)N3CCCCC3)cc2)cc1OC`, the cell count in assay [1] stood at 444. Further, the inhibition in assay [1] is -4.8% (inactive); in assay [3], -34.6% (inactive); in assay [7], 5.56% (inactive); in assay [8], 29.1% (inactive). The inhibition of aggregation in assay [2] was -3.5% (inactive). Also, the results for the nuclei count in assay [2] and in assay [3] were 110% and 99.1%, respectively. In addition, the fluorescence slope in assay [4] is -0.459 (inactive). The NADPH fluorescence slope in assay [5] was -4.3e-05 (inactive). In assay [6], the slope was 0.00325 (inactive).

Consider `O=C(OCc1nnc(-c2ccccc2)o1)c1ccc2ccccc2n1`, for which, in assay [1], the cell count is 457. Further, the inhibition in assay [1] was -3.1% (inactive); in assay [3], -165% (inactive); in assay [7] it was -29.8% (inactive); in assay [8], -34.4% (inactive). In addition, the inhibition of aggregation in assay [2] was -11.6% (inactive). For the same compound, the nuclei count in assay [2] came out at 95.8%; in assay [3] it was 106%. Also, the fluorescence slope in assay [4] was -0.565 (inactive). For the same compound, the NADPH fluorescence slope in assay [5] was 7e-05 (inactive). Moreover, in assay [6], the slope is 0.00433 (inactive).

In the case of `COCCNC(=O)c1ccc(CS(=O)(=O)c2c(Cl)cccc2Cl)o1`, the cell count in assay [1] was 462. In addition, the inhibition in assay [1] is -6.8% (inactive); in assay [3], -46.3% (inactive); in assay [7], -1.52% (inactive); in assay [8], 24.5% (inactive). In addition, the inhibition of aggregation in assay [2] was 22.9% (inactive). Besides, the figures for the nuclei count in assay [2] and in assay [3] were 103% and 112%, respectively. Further, in assay [4], the fluorescence slope is -0.428 (inactive). Further, in assay [5], the NADPH fluorescence slope was 2.4e-05 (inactive). Further, the slope in assay [6] is 0.00478 (inactive).

On to `CCOc1ccc(S(=O)(=O)Nc2cccc(Cl)c2)cc1`, for which, in assay [1], the cell count stood at 376. The inhibition is -2.9% (inactive) in assay [1], -10.2% (inactive) in assay [3], 38.8% (inactive) in assay [7] and 34.1% (inactive) in assay [8]. Also, the inhibition of aggregation in assay [2] was -0.3% (inactive). Besides, the nuclei count worked out at 78.4% in assay [2] and 81.5% in assay [3]. Further, the fluorescence slope in assay [4] is -0.627 (inactive). For the same compound, in assay [5], the NADPH fluorescence slope is -2.5e-05 (inactive). In assay [6], the slope is 0.00349 (inactive).

On to `O=C(Nc1ccc(F)cc1)NC1CCN(Cc2nnnn2Cc2ccco2)CC1`, for which the cell count in assay [1] turned out to be 849. Besides, the inhibition in assay [1] was 0% (inactive); in assay [3] it was -2.9% (inactive); in assay [7] it was -9.98% (inactive); in assay [8] it was 0.354% (inactive). Moreover, the inhibition of aggregation in assay [2] is -19.5% (inactive). The nuclei count in assay [2] stood at 94.3%; in assay [3], 113%. Also, the fluorescence slope in assay [4] is -0.501 (inactive). In assay [5], the NADPH fluorescence slope is -4.4e-05 (inactive). The slope in assay [6] was 0.00571 (inactive).

As to `COc1cccc(OCCSc2nnc3sc4ccccc4n23)c1`, in assay [1], the cell count was determined as 548. Further, the inhibition in assay [1] was -6.3% (inactive); in assay [3], -24.1% (inactive); in assay [7] it was -10.1% (inactive); in assay [8], -31.6% (inactive). In addition, the inhibition of aggregation in assay [2] was 0.2% (inactive). Further, the nuclei count in assay [2] amounted to 89%; in assay [3], 127%. Also, the fluorescence slope in assay [4] is -0.463 (inactive). Further, in assay [5], the NADPH fluorescence slope was -0.000108 (inactive). For the same compound, the slope in assay [6] is 0.00727 (inactive).

Consider `Cc1cc(Cl)ccc1NC(=O)CSc1nnc(Cc2cccs2)n1Cc1ccco1`, for which the cell count in assay [1] was determined as 270. Moreover, the inhibition in assay [1] was -4.3% (inactive); in assay [3] it was -32.8% (inactive); in assay [7], 17.4% (inactive); in assay [8], 32.2% (inactive). The inhibition of aggregation in assay [2] is 27.5% (inactive). Moreover, the results for the nuclei count in assay [2] and in assay [3] were 74.6% and 102%, respectively. Besides, in assay [4], the fluorescence slope was -0.494 (inactive). In addition, the NADPH fluorescence slope in assay [5] was -5e-05 (inactive). In assay [6], the slope was 0.00645 (inactive).

Take `CC(C)CC(=O)N1CCN(S(=O)(=O)c2ccc(F)cc2)CC1`: the cell count in assay [1] was 662. Further, the inhibition in assay [1] is 7.7% (inactive); in assay [3] it was 34.7% (inactive); in assay [7], -4.5% (inactive); in assay [8], -11.7% (inactive). Moreover, in assay [2], the inhibition of aggregation was -7.6% (inactive). Moreover, the nuclei count was found to be 105% in assay [2] and 86.5% in assay [3]. The fluorescence slope in assay [4] was -0.401 (inactive). For the same compound, the NADPH fluorescence slope in assay [5] was 2e-05 (inactive). The slope in assay [6] is 0.00623 (inactive).

With `O=S(CC(O)COCc1ccc(Cl)cc1)c1ccccn1` (centres undefined), the cell count in assay [1] was 420. The inhibition in assay [1] was -7.1% (inactive); in assay [3] it was -37% (inactive); in assay [7], 18.9% (inactive); in assay [8], 23.8% (inactive). Besides, in assay [2], the inhibition of aggregation was -11.3% (inactive). The nuclei count in assay [2] is 107%; in assay [3] it was 127%. Moreover, the fluorescence slope in assay [4] is -0.442 (inactive). Besides, the NADPH fluorescence slope in assay [5] was 6.3e-05 (inactive). Besides, the slope in assay [6] is 0.00586 (inactive).

In the case of `CCOC(=O)c1sc(NC(=O)c2c(C)nn(Cc3ccccc3)c2C)cc1C`, in assay [1], the cell count is 395. Besides, the inhibition in assay [1] was -7.8% (inactive); in assay [3], -20.6% (inactive); in assay [7], -9.51% (inactive); in assay [8], -3.87% (inactive). Further, the inhibition of aggregation in assay [2] is 42.3% (active). The nuclei count in assay [2] is 60%; in assay [3], 106%. The fluorescence slope in assay [4] was -0.448 (inactive). For the same compound, the NADPH fluorescence slope in assay [5] was -0.000126 (inactive). The slope in assay [6] is 0.00542 (inactive).

`CC(C)(C)n1nnnc1CN(Cc1ccco1)Cc1cc2cc3c(cc2[nH]c1=O)OCO3`: the cell count in assay [1] came out at 667. Besides, the inhibition in assay [1] is 13.3% (inactive); in assay [3], -53.9% (inactive); in assay [7], 15.5% (inactive); in assay [8] it was 16% (inactive). For the same compound, the inhibition of aggregation in assay [2] is -11.2% (inactive). Further, the results for the nuclei count in assay [2] and in assay [3] were 108% and 130%, respectively. Besides, the fluorescence slope in assay [4] is -0.401 (inactive). For the same compound, the NADPH fluorescence slope in assay [5] is -5.7e-05 (inactive). Further, the slope in assay [6] was 0.00513 (inactive).

On to `COc1cc(C2C(C#N)=C(C)NC3=C2C(=O)CC(C)(C)C3)ccc1O` (centres undefined), for which the cell count in assay [1] amounted to 422. Further, the inhibition is -1.9% (inactive) in assay [1], -15.6% (inactive) in assay [3], 8.2% (inactive) in assay [7] and 16.9% (inactive) in assay [8]. Besides, the inhibition of aggregation in assay [2] is 1% (inactive). Moreover, the nuclei count in assay [2] and in assay [3] was 103% throughout. The fluorescence slope in assay [4] is -0.453 (inactive). Also, in assay [5], the NADPH fluorescence slope is -2e-05 (inactive). Besides, the slope in assay [6] is 0.00555 (inactive).
